{"source": "PubChem BioAssay (NCATS)", "key": {"[1]": {"tested_on": "Nanoluciferase (engineered Oplophorus gracilirostris luciferase)", "test": "Primary Nanoluciferase (NLuc) qHTS assay for identification of artifact compounds. (AID 1845222); note: potency is the fitted concentration of half-maximal effect; for activity, negative = inhibition: series mostly up to about 54 µM", "summary_of_the_method": "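Luminescence read-out of secreted NLuc in S16 cell conditioned medium (1:55); compounds tested with 15 min RT preincubation, then Nano-Glo substrate 1:100, 5 min. % inhibition vs no-enzyme and DMSO controls, 4-parameter Hill fit.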"}, "[2]": {"test": "Primary redox qHTS assay for identification of artifact compounds. (AID 1845223)", "summary_of_the_method": "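Redox-cycling detection via DTT (250 uM final) oxidation coupled to Amplex Red (25 uM)/HRP (250 mU/mL) in HBSS. 15 min preincubation plus 30 min after DTT, room temperature. Ex/Em 525/598 nm; 4-parameter Hill fit against DMSO and 10 uM DA3003.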"}}, "note": "A number with no mark means an inactive call. Results filed as inconclusive are left out. Entries that show only a call come without a potency. Active and inactive are the calls of the source. Calls come from the whole dose curve; as a rule, active = well fitted curve in the direction sought with a large enough effect; inconclusive = small, poorly fitted or top-dose-only effect, or another doubt; inactive = no such curve, though single readings can be large; an effect the other way counts as inactive or inconclusive."}
{"compound": "CCNC(=O)C1CC(F)(c2ccc(CN3CCCC3)c(F)c2)C1", "note": "(configuration not stated)", "values": [{"measurement": "Potency", "setting": "[1]", "value": "inactive"}, {"measurement": "Potency", "setting": "[2]", "value": "inactive"}]}
{"compound": "CC(=O)Nc1cccc2c1c(Sc1ccc(Cl)cc1)c(C)n2CC(=O)O", "values": [{"measurement": "Potency", "setting": "[1]", "value": "10.7 µM (active)"}, {"measurement": "Potency", "setting": "[2]", "value": "inactive"}]}
{"compound": "COc1cncc(C#Cc2ccccn2)c1", "values": [{"measurement": "Potency", "setting": "[1]", "value": "inactive"}, {"measurement": "Potency", "setting": "[2]", "value": "inactive"}]}
{"compound": "CC1(O)CCC2C(C3C1CCC3(C)O)C2(C)C", "note": "(configuration not stated)", "values": [{"measurement": "Potency", "setting": "[1]", "value": "inactive"}, {"measurement": "Potency", "setting": "[2]", "value": "inactive"}]}
{"compound": "COC(=O)C(CC1(O)c2ccccc2N2C(=O)C(C)(C)N(O)C21)n1cnc2ccccc2c1=O", "note": "(configuration not stated)", "values": [{"measurement": "Potency", "setting": "[1]", "value": "inactive"}, {"measurement": "Potency", "setting": "[2]", "value": "inactive"}]}
{"compound": "CC1(C)CC[C@]2(C(=O)O)CC[C@]3(C)C(=CCC4[C@@]5(C)C[C@@H](O)[C@H](O)[C@@](C)(CO)C5CC[C@]43C)C2C1", "note": "(some centres not stated)", "values": [{"measurement": "Potency", "setting": "[1]", "value": "inactive"}, {"measurement": "Potency", "setting": "[2]", "value": "inactive"}]}
{"compound": "COc1cc(/C=C/C(=O)O)ccc1O[C@@H]1O[C@H](CO)[C@@H](O)[C@H](O)[C@H]1O[C@@H]1OC[C@](O)(CO)[C@H]1O", "values": [{"measurement": "Potency", "setting": "[1]", "value": "inactive"}, {"measurement": "Potency", "setting": "[2]", "value": "inactive"}]}
{"compound": "C[C@H]1[C@H](C)CC[C@]2(C(=O)O)CC[C@]3(C(=O)O)C(=CCC4[C@@]5(C)CC[C@H](O[C@@H]6O[C@@H](C)[C@H](O)[C@@H](O)[C@H]6O)C(C)(C)C5CC[C@]43C)[C@H]12", "note": "(some centres not stated)", "values": [{"measurement": "Potency", "setting": "[1]", "value": "inactive"}, {"measurement": "Potency", "setting": "[2]", "value": "inactive"}]}
{"compound": "C/C=C(\\C)C(=O)OC[C@H]1O[C@@H](O[C@H]2[C@@H](O[C@H]3O[C@H](COC(=O)/C(C)=C/C)[C@@H](O)[C@H](O)[C@H]3O[C@@H]3O[C@H](COC(=O)/C(C)=C/C)[C@@H](O)[C@H](OC(=O)/C(C)=C/C)[C@H]3O)O[C@H](COC(=O)/C(C)=C/C)[C@@H](O)[C@@H]2O)[C@H](O)[C@@H](O)[C@@H]1O", "values": [{"measurement": "activity, negative = inhibition", "setting": "[1]", "value": "0.483% [at 11.6 µM]"}, {"measurement": "redox activity (% of DA3003)", "setting": "[2]", "value": "-2.39% [at 11.5 µM]"}]}
{"compound": "C=C1C(=O)OC2CC(COC(=O)C(C)C)=C(C(C)CCCOC(C)=O)[C@@H](OC(C)=O)C12", "note": "(some centres not stated)", "values": [{"measurement": "Potency", "setting": "[1]", "value": "inactive"}, {"measurement": "Potency", "setting": "[2]", "value": "inactive"}]}
{"compound": "C[C@@H]1[C@H]2[C@H](O[C@@H]3O[C@H](CO)[C@@H](O)[C@H](O)[C@H]3O)OC=C(C(=O)O)[C@H]2C[C@@H]1OC(=O)/C=C/c1ccc(O)cc1", "values": [{"measurement": "Potency", "setting": "[1]", "value": "inactive"}, {"measurement": "Potency", "setting": "[2]", "value": "inactive"}]}
{"compound": "C/C=C/C=C/C=C/C(=O)O[C@@H]1[C@@H](OC)C2=C(C(=O)N(C(CCC(=O)O)C(=O)O)C2)[C@@]2(C)CCCC(C)(C)[C@H]12", "note": "(some centres not stated)", "values": [{"measurement": "Potency", "setting": "[1]", "value": "inactive"}, {"measurement": "Potency", "setting": "[2]", "value": "inactive"}]}
{"compound": "Fc1ccccc1-c1nc2ccn(Cc3ccc(-c4ccc(C(F)(F)F)cc4C(F)(F)F)nn3)cc-2n1", "values": [{"measurement": "Potency", "setting": "[1]", "value": "inactive"}, {"measurement": "Potency", "setting": "[2]", "value": "inactive"}]}
{"compound": "COC(=O)C[C@@H]1C(C(=O)O)=CO[C@@H](O[C@@H]2O[C@H](CO)[C@@H](O)[C@H](O)[C@H]2O)/C1=C\\COC(=O)/C=C/c1ccc(O)c(OC)c1", "values": [{"measurement": "Potency", "setting": "[1]", "value": "inactive"}, {"measurement": "Potency", "setting": "[2]", "value": "inactive"}]}
{"compound": "COC(=O)C1=COC(O[C@@H]2O[C@H](CO)[C@@H](O)[C@H](O)[C@H]2O)[C@@H]2[C@@](C)(O)[C@@H](OC(=O)/C=C/c3ccccc3)C[C@]12O", "note": "(some centres not stated)", "values": [{"measurement": "Potency", "setting": "[1]", "value": "inactive"}, {"measurement": "Potency", "setting": "[2]", "value": "inactive"}]}
{"compound": "CC1=C2CC(O)(C(C)(C)O)C(O[C@@H]3O[C@H](CO)[C@@H](O)[C@H](O)[C@H]3O)CC(C)C2CC1=O", "note": "(some centres not stated)", "values": [{"measurement": "Potency", "setting": "[1]", "value": "inactive"}, {"measurement": "Potency", "setting": "[2]", "value": "inactive"}]}
{"compound": "C=C1CC23CC1CCC2C12OC(=O)C(C)(C(O)C(O)C1O)C2C3C(=O)O", "note": "(configuration not stated)", "values": [{"measurement": "Potency", "setting": "[1]", "value": "inactive"}, {"measurement": "Potency", "setting": "[2]", "value": "inactive"}]}
{"compound": "C=C1CCc2occ(C)c2[C@H]2[C@H]1[C@@]13O[C@@]1(C[C@@H](C)[C@H]3OC(C)=O)[C@H]1O[C@@]21C", "values": [{"measurement": "Potency", "setting": "[1]", "value": "inactive"}, {"measurement": "Potency", "setting": "[2]", "value": "inactive"}]}
{"compound": "CC(=O)OC1CC2C(C)(C)C(=O)C=CC2(C)C2CC(=O)C3=C(CCC3C3=CC(O)OC3=O)C12C", "note": "(configuration not stated)", "values": [{"measurement": "Potency", "setting": "[1]", "value": "inactive"}, {"measurement": "Potency", "setting": "[2]", "value": "inactive"}]}
{"compound": "COC(=O)C1=CO[C@@H](O[C@@H]2O[C@H](CO[C@@H]3O[C@H](CO)[C@@H](O)[C@H](O)[C@H]3O)[C@@H](O)[C@H](O)[C@H]2O)[C@@H]2C(CO)=CC[C@H]12", "values": [{"measurement": "Potency", "setting": "[1]", "value": "inactive"}, {"measurement": "Potency", "setting": "[2]", "value": "inactive"}]}
{"compound": "C=CC(C)(O)CC/C=C(\\C)COC1O[C@H](CO)[C@@H](O)[C@H](O)[C@H]1O", "note": "(some centres not stated)", "values": [{"measurement": "Potency", "setting": "[1]", "value": "inactive"}, {"measurement": "Potency", "setting": "[2]", "value": "inactive"}]}
